This is a sample that favours compounds with a hit; in the whole collection about 12% have one here.
BAZ2B inh: inhibitors of human BAZ2B bromodomain. Q9UIF8. AlphaScreen BAZ2B-H3K14Ac peptide displacement. Potency, µM (doses to about 114 µM), without a hit: at the highest dose activity change, negative = inhibition, usual class: inhibitors. 360,000 tested, 4.4% active. AID 504333; further: on the % scale 0 is the no-effect control and ±100 the full control effect; nearly all actives have a fitted effect of over 60% in size
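BAZ2B 50 nM plus b-H3(5-23)K14Ac 50 nM, PBS pH 7.4/0.01% Tween-20, 30 min RT; compound added (max 110 uM), 30 min RT; streptavidin donor/Ni-chelate acceptor beads 10 ug/mL final, 20 min dark; AlphaScreen read.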
TDP1 inh: inhibitors of human tyrosyl-DNA phosphodiesterase TDP1; recombinant TDP1, AlphaScreen DNA substrate cleavage; 350,000 tested, 0.28% active; Potency, µM (top dose mostly 130 µM), inactives show at the highest dose activity change, negative = inhibition, most hits filed as inhibitors; further: on the % scale 0 is the no-effect control and ±100 the full control effect; nearly all actives have a fitted effect of over 40% in size
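Recombinant human Tdp1 (E. coli-expressed, 1 nM final) preincubated with compounds 15 min at room temperature, then 5'-biotin/3'-phosphotyrosine-FITC DNA substrate (15 nM final) added for 5 min. AlphaScreen beads (10 ug/ml final) added 10 min; cleavage lowers signal.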
HP1b chromo inh: blocks HP1-beta chromodomain binding to methylated histone tails; P83916; AlphaScreen HP1-beta / biotin-H3K9me3 peptide binding; Potency, µM (doses to about 114 µM), for the others: at the top dose activity change, negative = inhibition, actives largely listed as inhibitors; 390,000 tested, 0.56% active; AID 540317; further: nearly all actives have a fitted effect of over 70% in size
Target sequence (P83916 whole entry, looked up): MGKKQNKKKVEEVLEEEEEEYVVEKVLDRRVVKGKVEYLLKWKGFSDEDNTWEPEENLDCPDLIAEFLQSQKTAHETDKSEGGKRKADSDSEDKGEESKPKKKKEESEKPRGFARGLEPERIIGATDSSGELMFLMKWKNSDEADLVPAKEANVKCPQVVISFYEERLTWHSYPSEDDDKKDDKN
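HP1-beta protein (50 nM final) preincubated 30 min at room temperature with biotinylated H3(1-18)K9me3 peptide (50 nM) in PBS pH 7.4, 0.01% Tween-20, then compound added for 30 min. AlphaScreen streptavidin donor/nickel chelate acceptor beads (10 ug/mL final), 30 min dark, luminescence read.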
Sfp PPTase inh: Sfp phosphopantetheinyl transferase inhibition. Q9F4F7. Biochemical Sfp PPTase activity, qHTS. Potency, µM, for the others: largest response in the series, negative = inhibition, usual class: inhibitors. 310,000 tested, 3.5% active;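 further: the enzyme is Sfp with the accession as filed and its product quenches rhodamine fluorescence; 0% = enzyme reaction without inhibitor and -100% = no enzyme wells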
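Step 1, compound plus 15 nM Sfp-PPTase, 15 min, room temperature. Step 2, add rhodamine-CoA (5 uM) and BHQ-2-YbbR (12.5 uM). Step 3, read 525/598 nm fluorescence at 0 and 30 min.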
JMJD2A Tudor inh: blocks the human JMJD2A Tudor domain. O75164. AlphaScreen JMJD2A-Tudor / H3K4me3 peptide binding. AID 504339. Potency, µM (highest dose often 114 µM), inactives show top-dose activity change, negative = inhibition, most hits filed as inhibitors. 390,000 tested, 4.4% active; further: on the % scale 0 is the no-effect control and ±100 the full control effect; nearly all actives have a fitted effect of over 50% in size
G9a block: G9a (human) methyltransferase inhibition; Potency, µM (doses to about 102 µM), without a hit: at the highest dose activity, negative = inhibition, hits mostly inhibitors; G9a H3K9 monomethylation, AlphaScreen, 2 h; 350,000 tested, 8.8% active; further: on the % scale 0 is the no-effect control and ±100 the full control effect; nearly all actives have a fitted effect of over 75% in size
Target sequence (Q96KQ7 913-1193 limits assumed): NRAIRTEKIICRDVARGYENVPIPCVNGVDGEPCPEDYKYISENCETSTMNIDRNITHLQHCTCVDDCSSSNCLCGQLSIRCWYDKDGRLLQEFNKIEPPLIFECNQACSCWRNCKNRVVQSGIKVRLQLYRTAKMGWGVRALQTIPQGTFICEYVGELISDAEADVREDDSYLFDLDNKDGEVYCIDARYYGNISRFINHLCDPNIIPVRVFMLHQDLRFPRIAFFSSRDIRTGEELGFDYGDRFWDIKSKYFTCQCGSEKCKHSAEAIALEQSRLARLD
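Step 1: enzyme (final 20 nM) with compound, 15 min RT. Step 2: substrate peptide 500 nM and SAM 20 uM, 2 h RT. Step 3: anti-H3K9me1 antibody and AlphaScreen beads, 10 min, then plate read.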
The depositor's hits bear a star; u = inconclusive; x = no result shown; [ ] = another dose, or the depositor's remark. The call rests on the fitted dose curve; in most records, active means well fitted curve in the direction sought with a large enough effect; inconclusive means small, poorly fitted or top-dose-only effect, or another doubt; inactive means no such curve, though single readings can be large; an effect the other way counts as inactive or inconclusive. Potency means the concentration at half of the fitted maximal effect.

SMILES	BAZ2B inh	TDP1 inh	HP1b chromo inh	Sfp PPTase inh	JMJD2A Tudor inh	G9a block
CCn1c(=O)c([N+](=O)[O-])c(NCC(O)c2ccccc2)c2ccccc21 (centres undefined)	-4%	3%	13%	8%	1%	-10%[59 µM]
CCC(=O)N1c2ccc(S(=O)(=O)CCC(=O)Nc3ccc(Br)c(C)c3)cc2CC1C (centres undefined)	x	12%	-12%	x	22µM*	14µM*
CCNC(=S)N(CCc1c(C)[nH]c2ccc(C)cc12)Cc1cccnc1	u	x	u	6%	u	11%[2.33 µM]
COC(=O)Cn1c(=O)c2c(nc3n2CCCN3CCc2ccccc2)n(C)c1=O	-38%	x	59%	1%	-17%	12%
CCN(CC)CCCOC(=O)C1(c2ccccc2)CCCC1	-19%	-2%	13%	-18%	1%	-50%[59 µM]
CCOC(=O)c1nnn(CC(=O)Nc2cc(C)cc(C)c2)c1C(=O)OCC	3%	6%	37%	x	3%	-16%[59 µM]
O=C(Nc1nonc1-c1ccc(Cl)cc1)c1ccccc1F	6%	2%	9%	x	-14%	4%[59 µM]
O=c1[nH]c(SCc2ccccc2)nc2c1sc1ccccc12	-4%	2%	56%	2%	-13%[57.1 µM]	50µM*
CCn1cc(C(=O)NCCCN2CCCC(C)C2)c(=O)c2cc(S(=O)(=O)N3CCOCC3)ccc21 (centres undefined)	8%	6%	67%	21%	-6%	10%
COc1ccc(C(=O)Nc2ccc(-c3nnn(CC(=O)N4CCN(C(=O)c5ccco5)CC4)n3)cc2)cc1	79µM*	-4%	16%	20%	-21%	50µM*
COc1ccc(OCc2nnc(SCC(=O)Nc3cccc(Cl)c3)o2)cc1	-12%	x	8%	13%	-13%	5%
COc1ccc2c(C)c(CCC(=O)NCc3ccc(Cl)cc3)c(=O)oc2c1C	-2%	2%	24%	x	-9%	-29%[59 µM]
CCOc1ccc(C(NC(=O)/C=C/c2ccco2)c2ccc(OC)c(OC)c2)cc1 (centres undefined)	u	5%	-16%	u	-34%	28µM*
Cc1ccccc1C(=O)Nc1sc2c(c1C(=O)N1CCC(C)CC1)CCC(C)C2 (centres undefined)	-2%	x	25%	x	-13%	u
CCCCn1c(N)c(N(CCC(C)C)C(=O)c2ccc([N+](=O)[O-])s2)c(=O)[nH]c1=O	6%	1%	-5%	x	-21%	79µM*
FC(F)(F)c1cnc(-c2cnc(-c3ccccn3)nc2)c(Cl)c1	u	4%	35%	7%	-12%[11.4 µM]	50µM*
CC(C)(C)c1nc(SCC(=O)N2CCCC2)c2ccccc2n1	-8%	3%	36%	-16%	12%	50µM*
COCCN1C(=O)/C(=C/c2ccc(N3CCCC3)cc2C)SC1=S	8.9µM*	5%	-16%	9%	u	-9%[0.501 µM]
CCOc1cc(/C=C2\C(=O)N(CCc3ccc(OC)c(OC)c3)C(C)=C2C(=O)OC)ccc1O	50µM*	5%	u	50µM*	40µM*	u
Cc1ccc2cccc(OCC(=O)c3cc(C)n(Cc4ccco4)c3C)c2n1	-36%	9%	x	56µM*	x	u
CCCCC(CC)CNC(=O)CCCc1nnc2n(CCC)c(=O)c3sccc3n12 (centres undefined)	-1%	0%	37%	x	-6%	2%[59 µM]
Cc1ccc(N=CC2=C(O)CC(C)(C)CC2=O)nc1	13%	4%	37%	5%	-6%	u
O=C(Oc1ccc(Br)cc1C(=S)N1CCCC1)c1ccccc1Cl	-14%	6%	7%	-5%	-4%	7%[0.0925 µM]
CCOC(=O)C1=C(C)OC(N)=C(C#N)C1c1cc(OC)c2c(c1)OCO2 (centres undefined)	3%	0%	27%	1%	-26%	-4%[59 µM]
Nc1nc(NC(=O)c2ccc(Cl)cc2)nn1-c1ccccc1	u	3%	26%	2%	-18%	0%[59 µM]
CN1CCc2c(sc3c2C(=O)NC(c2ccc(OC(=O)c4ccc(Cl)cc4)cc2)N3)C1 (centres undefined)	u	1%[12.3 µM]	22%	x	-11%	16µM*
O=C(OCC(F)(F)F)[C@H](O)[C@@H](O)C(=O)OCC(F)(F)F	x	7%	x	-2%	x	x

Screens deposited in PubChem BioAssay by National Center for Advancing Translational Sciences (NCATS).
